697 NFkB inh: lowers PMA/ionomycin-induced NF-kB signal in 697 B cells; 330,000 tested, 0.33% active; 697 B-cell NF-kB luciferase reporter, 16 h; inhibition, % at 4 µM; in the data active = inhibition above about 35%
COUP-TFII inh: inhibitors of human COUP-TFII (NR2F2) | 370,000 tested, 0.7% active | P24468 | inhibition, % at 8.6 µM | AID 686940 | HEK293T NGFI-A luciferase reporter, luminescence;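 active = inhibition above a per-plate cutoff, mean inhibition of test wells between control levels plus 3 SD, cut at about 38% in these data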;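 note: cells cotransfected with COUP-TFII expression vector driving the NGFI-A reporter; 0% = median of COUP-TF2 test wells and 100% = reporter-only cells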
Target sequence (P24468 whole entry, looked up): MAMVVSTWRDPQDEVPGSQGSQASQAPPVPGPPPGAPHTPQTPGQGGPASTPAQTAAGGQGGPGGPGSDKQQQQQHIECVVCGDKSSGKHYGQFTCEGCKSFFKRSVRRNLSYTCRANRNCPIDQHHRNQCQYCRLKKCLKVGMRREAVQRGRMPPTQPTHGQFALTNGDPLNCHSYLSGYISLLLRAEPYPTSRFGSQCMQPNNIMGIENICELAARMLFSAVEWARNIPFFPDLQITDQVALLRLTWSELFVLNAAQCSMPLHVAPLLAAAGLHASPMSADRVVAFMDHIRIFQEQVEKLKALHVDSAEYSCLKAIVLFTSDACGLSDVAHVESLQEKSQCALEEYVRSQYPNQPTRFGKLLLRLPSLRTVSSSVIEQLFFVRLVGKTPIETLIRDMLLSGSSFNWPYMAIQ
Gli-Sufu antag: Gli-Sufu pathway antagonism | 340,000 tested, 0.74% active | AID 588413 | inhibition, % at 5 µM | Sufu-KO-LIGHT fibroblasts, Gli luciferase reporter luminescence;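 active = inhibition above about 55%, limit read from the data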;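 note: 0% = DMSO-treated cells and 100% = wells with medium but no cells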
Jurkat NFkB inh: inhibitors of the PMA/ionomycin-induced NF-kB reporter in Jurkat cells. PMA/ionomycin-induced NF-kB luciferase reporter, luminescence. inhibition, % at 4 µM. 330,000 tested, 0.53% active. AID 435003; in the data active = inhibition above about 50%
GalR3 antag: human GalR3 antagonism | HEK293 GalR3-CNG cAMP membrane potential fluorescence; galR3 body fused to GalR1 C-terminus | O60755 | AID 651719 | 360,000 tested, 0.44% active | inhibition, % at 3 µM;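 active = inhibition above the screen-wide average plus 3 SD, cut at about 13% in these data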;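 note: forskolin and galanin both at EC90 stimulate the cells; cAMP rise reported by CNG channel membrane potential dye signal; 0% = forskolin plus galanin with DMSO and 100% = forskolin alone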
Target sequence (O60755 1-299 limits assumed): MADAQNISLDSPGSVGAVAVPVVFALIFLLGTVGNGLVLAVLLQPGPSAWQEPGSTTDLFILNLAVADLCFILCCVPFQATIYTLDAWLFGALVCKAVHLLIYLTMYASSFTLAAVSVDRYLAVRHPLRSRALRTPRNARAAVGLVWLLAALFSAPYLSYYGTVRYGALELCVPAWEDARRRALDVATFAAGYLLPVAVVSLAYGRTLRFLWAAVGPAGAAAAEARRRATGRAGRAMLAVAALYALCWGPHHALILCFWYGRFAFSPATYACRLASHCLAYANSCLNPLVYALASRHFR
Gli-Sufu confirm: Gli-SUFU antagonism confirmation, single concentration. Sufu-KO-LIGHT cells, Gli luciferase reporter, luminescence. 2,500 tested, 40% active. inhibition, % at 5 µM. shares compounds with Gli-Sufu antag;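 active = mean inhibition at 5 µM reaching about 45%, limit read from the data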;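 note: plate controls were DMSO-treated cells for no effect and wells lacking cells for full effect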
SufuKO cytotox: cytotoxicity counter-screen for Gli-SUFU antagonists; shares compounds with Gli-Sufu antag; Sufu-KO-LIGHT cells cytotoxicity, ATP luminescence; cytotoxicity, % at 5 µM; 2,500 tested, 32% active; AID 651994;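 active = mean cytotoxicity at 5 µM above about 25%, limit read from the data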;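 note: cells exposed to compound overnight for roughly 16 to 18 hours; plate controls were DMSO wells with cells for no effect and medium without cells for full effect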
Wnt3a counter: counter-screen for Gli-SUFU antagonists: Wnt3a reporter inhibition; shares compounds with Gli-Sufu antag; Wnt-LIGHT cells, Wnt3a-driven luciferase reporter, luminescence; inhibition, % at 6.25 µM; 2,500 tested, 20% active; AID 651995;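 active = mean inhibition above about 25%, limit read from the data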
Active calls of the source: *; . = no result given. Sampled rows, rich in hits. Any-hit rate of the full collection: about 2%.

SMILES | 697 NFkB inh | COUP-TFII inh | Gli-Sufu antag | Jurkat NFkB inh | GalR3 antag | Gli-Sufu confirm | SufuKO cytotox | Wnt3a counter
CCn1c(Cc2cccs2)nnc1SCC(=O)Nc1ccc(OCc2ccccc2)cc1 | . | 9.6 | . | . | . | . | . | .
CCCN1CC(=O)N2[C@H](C[C@@]3(n4ccc5ccccc54)c4ccccc4N(S(=O)(=O)c4ccccc4)[C@@H]23)C1=O | . | -8.5 | . | . | . | . | . | .
COc1ccc(C)cc1-n1nnnc1SCn1nnc2ccccc2c1=O | -15.7 | 12.7 | 57.5* | 27.6 | -4.8 | 64.3* | 30.7* | 31.7*
Cc1nn(CCC(=O)NNC(=O)Nc2ccccc2)c(C)c1[N+](=O)[O-] | . | 11.1 | . | . | . | . | . | .
O=c1cc(CN2CCOCC2)c2ccccc2o1 | . | -15.9 | . | . | -6.5 | . | . | .
C=CCC12C=C(OC)C(=O)C(C1=O)C(c1ccc(OC)cc1)C2C (stereo not given) | . | 3.4 | . | . | . | . | . | .
COCCn1c(=NC(=O)c2ccc(S(=O)(=O)N3CCOCC3)cc2)sc2cc(S(N)(=O)=O)ccc21 | -5.5 | 10.8 | 20.8 | -12.3 | -5.0 | . | . | .
CCOc1ccc2cc(C(=O)NCc3ccccc3)c(=N)oc2c1 | -11.9 | 3.1 | 53.6 | -2.4 | -11.7 | 8.0 | 13.2 | -39.3
C=CCn1c(SCn2nnc3ccccc3c2=O)nc2scc(-c3cccs3)c2c1=O | 7.9 | -5.9 | 51.7 | 0.8 | -0.8 | 13.8 | 21.0 | -0.3
COc1ccc(-c2cc(C(=O)Nc3cc(C)nn3-c3ccccc3)no2)cc1 | 15.2 | -16.3 | 8.9 | -1.8 | -4.8 | . | . | .
O=S(=O)(c1ccccc1C(F)(F)F)N1CCN(c2ncnc3sccc23)CC1 | -13.9 | 15.4 | 8.8 | -16.6 | -7.1 | . | . | .
COc1ccc(NC(=O)c2oc3ccccc3c2NC(=O)c2ccco2)c(OC)c1 | 34.1 | 22.6 | 54.4 | 21.1 | -7.5 | 33.1 | 42.6* | 0.6
COc1cc2c(cc1OC)C(c1cccc(Br)c1)CC(=O)N2 (stereo not given) | -13.0 | -11.3 | 5.2 | -14.1 | -3.8 | . | . | .
CCNC(=O)OCCN1C(=O)CCC12CCC(c1ccc(Cl)cc1)CC2 (stereo not given) | . | 20.1 | . | . | . | . | . | .
CCOCCCNC(=O)C(NC(=O)c1ccc(NC(C)=O)cc1)c1ccc(C)cc1 (stereo not given) | -2.1 | -4.8 | 96.3* | 2.0 | 5.3 | 13.8 | 1.4 | 3.7
CCOc1cc(/C=C2\CCCC(C(=O)C(F)(F)F)=C2O)ccc1O | 17.0 | 31.7 | 59.0* | 19.8 | -0.9 | 7.2 | 0.6 | -58.1
CCOc1ccc2[nH]c3c(N4CCN(C(=O)c5ccco5)CC4)ncnc3c2c1 | 31.4 | 19.7 | 59.6* | -12.0 | -5.2 | 49.8* | 18.8 | -77.8
COc1ccc(-c2cn(-c3ccc(SC(F)F)cc3)c3[n+]2CCC3)cc1OC | 2.8 | -4.6 | 2.1 | -5.8 | -12.7 | . | . | .
COC(=O)c1c[nH]c2c1-c1cc(C(=O)OCc3ccccc3)n(S(=O)(=O)c3ccc(C)cc3)c1C(=O)C2=O | . | -3.0 | 55.1* | . | -1.4 | 76.4* | 51.0* | 100.3*
CC(CCN1CCC(C(O)(c2ccccc2)c2ccccc2)CC1)Oc1ccc(C#N)cc1F (stereo not given) | . | -1.7 | . | . | . | . | . | .
O=C1C(=O)N(CCCn2ccnc2)C(c2cccc(Br)c2)/C1=C(\O)c1ccc2c(c1)OCCO2 (stereo not given) | -13.3 | -18.9 | 50.7 | 9.2 | 4.0 | 32.9 | 22.1 | -16.6
C=CCN(CC=C)S(=O)(=O)c1ccc(NC(=S)NC(=O)Cc2ccc(OC)cc2)cc1 | 3.7 | 11.4 | 69.1* | 9.4 | -8.7 | 15.6 | 17.1 | 24.2
CCOc1ccccc1NC(=O)C(=O)N/N=C/c1cc(Br)ccc1O | -16.1 | 8.9 | 56.0* | -25.4 | -2.5 | 63.3* | 38.8* | 58.5*
Cc1ccc(-c2c[n+](CC(=O)c3ccc(Br)cc3)c3n2CCCCC3)cc1 | -28.7 | 1.7 | 77.3* | 8.2 | 10.0 | 78.1* | 33.5* | -21.0
C[C@H](N)c1nnc(SCC(=O)c2ccc(Cl)cc2)o1 | 8.7 | -3.7 | 2.3 | -3.8 | -6.1 | . | . | .
SMILES | 697 NFkB inh | COUP-TFII inh | Gli-Sufu antag | Jurkat NFkB inh | GalR3 antag | Gli-Sufu confirm | SufuKO cytotox | Wnt3a counter
O=C1CCCc2nc3c(cc21)C(O)Oc1ccccc1-3 (stereo not given) | -6.6 | -15.4 | 4.6 | -6.5 | 2.1 | . | . | .
COC(=O)C1CN(Cc2cn(Cc3ccccc3)nn2)CCS(=O)(=O)N1Cc1ccc(C)cc1 (stereo not given) | . | -6.8 | . | . | . | . | . | .
Cc1cc(C)c(C(N)=O)c(SCC(=O)c2cc(C)n(-c3cc(C)on3)c2C)n1 | 9.2 | 8.7 | 51.4 | 1.6 | -1.5 | 59.5* | 33.5* | 12.9
O=C(C[n+]1cc(-c2ccccc2)n2c1CCCCC2)c1ccc(Cl)cc1 | 6.2 | -0.7 | 58.0* | 11.9 | 0.7 | 49.1* | 17.3 | -5.9
OCCC1CN(Cc2cc(F)ccc2F)CCN1CCCc1ccccc1 (stereo not given) | -22.9 | -14.9 | 52.6 | -2.8 | -9.8 | 12.6 | 17.6 | -39.6
O=C(O)c1cc2nc(C3CC3)cc(C(F)(F)F)n2n1 | 11.5 | 8.0 | 56.1* | 4.7 | -0.7 | 15.4 | -9.6 | 9.7
CSc1ccccc1OCc1cc(C(=O)N2CCNC(=O)C2)no1 | 3.3 | 1.2 | 0.0 | 3.8 | -1.6 | . | . | .
CN[C@H]1CCc2cc(OC)c(OC)c(OC)c2-c2ccc(N(C)CC(OC)OC)c(=O)cc21 | -11.5 | -42.4 | 4.5 | 29.9 | -6.5 | . | . | .
COc1cc2c(c(OC)c1OC)-c1ccc(N(C)CC(OC)OC)c(=O)cc1[C@@H](NC(C)=O)CC2 | -197.3 | -52.9 | 57.3* | 46.8 | -7.6 | 58.0* | 33.5* | -74.5
COc1ccc(Cl)cc1NC(=O)CCc1nnc2ccc(N3CCN(C)CC3)nn12 | -25.7 | -3.1 | 59.8* | -0.2 | -0.9 | 35.9 | 13.0 | -6.7
CN1C(=O)C(c2cn(C)c3ccccc23)(c2cn(C)c3ccccc23)c2ccccc21 | . | -9.9 | . | . | . | . | . | .
COc1ccc(-c2cc(-c3nnc(SCc4cccc5ccccc45)n3N)[nH]n2)cc1 | . | 6.0 | . | . | . | . | . | .
CCN(CC(=O)NCc1cccs1)C(=O)/C=C/c1cccc(Br)c1 | 13.3 | -11.0 | -2.3 | 13.4 | -2.9 | . | . | .
Cc1ccc2[nH]c(=O)c(C3C(C#N)=C(N)Oc4c3ccc3cccnc43)cc2c1 (stereo not given) | -15.4 | -3.8 | 18.8 | -14.7 | -0.8 | . | . | .
NC(=O)c1c(N)[nH]c(C(=O)c2ccccc2)c1-c1ccccn1 | . | -1.7 | . | . | . | . | . | .
CC(NCc1ccc(OCC(N)=O)cc1)C12CC3CC(CC(C3)C1)C2 (stereo not given) | -1.6 | -8.3 | 51.1 | 10.5 | -3.3 | 34.5 | 12.4 | -19.8
CC1C=CC=CCCC=CC=CC=CC=CC(OC2O[C@H](C)[C@@H](O)[C@H](N)[C@@H]2O)CC(O)C(C(=O)O)C(O)CC(=O)CC(O)C(O)CCC(O)CC(O)CC(O)CC(=O)OC(C)C(C)C1O (stereo not given in full) | . | 6.0 | . | . | . | . | . | .
O=[N+]([O-])c1ccc(O)c(-c2nc(-c3ccccc3)c(-c3cccs3)[nH]2)c1 | -8.2 | 13.8 | 51.6 | 11.8 | -2.2 | 70.2* | 10.6 | 66.7*

Screening results as filed in PubChem BioAssay.
